Data taken from the supplement of paper PMC6555819.

test system: LXRa:RXRa (NR concentration 270 nM, RXRa partner concentration 90 nM); test: PBM binding z-score (relative to random genomic background probes); higher = stronger binding; sequences stand for … in GC…GCGATTGACAGCGTAGAATGAAGG
Outline: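 Ligand-free nuclear receptor dimers were bound for 1 h to custom Agilent 4×180K protein-binding microarrays. Detection used antibodies against each partner (one per run). Binding z-scores rest on regression-normalized fluorescence, with random background probes as the reference.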

Sequence	PBM binding z-score
TCTCGGAGGACACGATGGTCAGAGCTTTCCAGAG	-0.284
GCTTACGGATCAAAGGTTATAGCATGAATAGAAT	2.43
CTACCAAGGTGAACAAGGTCGTCGATTACTATTC	1.49
AATACAGGGTCATCGTAGGCCAGTGTACGCACAG	6.17
CCTGCTAGGTCATGGTCAGATAATCTACAGTATG	2.5
CGAACTAGGTCAAAGGTCAAAGTCGAGCCAACCA	7.41
AATACAGGGTCATTGTAGGCCAGAGTACGCACAG	6.93
AGAATGAGGTTATACGTAGATCAGGGATGAAAGT	1.9
ATCGAAAGGTCGAGGTGAGTTTAGAGAAAGGGAA	3.68
TGAATGAGGTGATAAGATCAGGGAACGTTGCAAA	-0.0507
ATCGAAAGGTCGAAGGTTAGTATACCCACCCGAA	3.5
TCATATAGGTAAAGGGTGAAAGTCGGTGTGGTAA	1.71
CCTTACGGGTCAAGGTTATAGCGCGGGTGGTACG	3.66
CATCCAAGGTCAGAGAGGTCAGTGAATGCCGAGT	5.84
CCTTACGGGGCACTGACAGGTTATAGCATTTGGA	0.0473
TGAATGAGGTTAAAAATCAGGGAACGTGGCGTCG	1.78
TTACCAAGGTGAAAGGTTGTTGATGCACGCCTTG	1.15
CCTAGCAGGCCCGGGTCACTCAAGCATTTCGCTT	1.11
AGTCAAAGTTCACCAGGTAACGTAAGATTCAGCT	5.59
TCTTGTAGATCAAGCCGGTTAAGAAAGCCTGAGT	0.416
TCGAGTAGGTTAGGGGCCTTCAGAATGGCGTCGA	-0.323
GCTGGGAGGACAAGGTCAGAGCTTTGTCCGTAGA	1.84
